Values joined by “and” are separate entries in the source; they are usually repeats but may differ in a detail not shown here. Equal entries are not always repeated. Hit rate of the full screen: of about 5,500 compounds, about 2,000 (36%) were called active. About 18% were inconclusive and are not listed. No stated cut-off is given here; in the data, active means normalized growth mostly below about 0.91 (no sharp cut-off); inconclusive means no clear call, values can overlap the other calls; inactive means mostly above about 0.92. The list shows a part of the results.
Experiment: chemical genetic growth profiling, strain panel (AID 1159580);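 further: tested at 20 µM; growth read once vehicle control cultures reached saturation at 30 °C; 1 = growth at the plate median or of vehicle wells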
Details: growth OD

Measured: normalized growth

CCCCC[C@H]1C(=O)O[C@H](C)[C@H](NC(=O)c2cccc(NC=O)c2O)C(=O)O[C@@H](C)[C@@H]1OC(=O)CC(C)C
inactive: S. cerevisiae deletion strains, locus YBR021W, strain FUR4, stronger effect = lower value 0.965 | S. cerevisiae deletion strains, locus YBR229C, strain ROT2, stronger effect = lower value 0.949 | S. cerevisiae deletion strains, locus YCL029C, strain bik1, stronger effect = lower value 0.922 | S. cerevisiae deletion strains, locus YDL074C, strain BRE1, stronger effect = lower value 0.797 | S. cerevisiae deletion strains, locus YDL101C, strain DUN1, stronger effect = lower value 0.936 | S. cerevisiae deletion strains, locus YDL185W, strain tfp1, stronger effect = lower value 0.919 | S. cerevisiae deletion strains, locus YDR101C, strain arx1, stronger effect = lower value 0.93 | S. cerevisiae deletion strains, locus YDR162C, strain NBP2, stronger effect = lower value 0.905 | S. cerevisiae deletion strains, locus YDR502C, strain sam2, stronger effect = lower value 0.939 | S. cerevisiae deletion strains, locus YEL061C, strain CIN8, stronger effect = lower value 0.936 | S. cerevisiae deletion strains, locus YER110C, stronger effect = lower value 0.979 | S. cerevisiae deletion strains, locus YER155C, strain BEM2, stronger effect = lower value 0.978 | S. cerevisiae deletion strains, locus YGL248W, strain PDE1, stronger effect = lower value 0.912 | S. cerevisiae deletion strains, locus YHR030C, strain SLT2, stronger effect = lower value 0.947 and 0.873 | S. cerevisiae deletion strains, locus YHR079C, strain IRE1 (second series), stronger effect = lower value 0.943 | S. cerevisiae deletion strains, locus YHR079C, strain IRE1, stronger effect = lower value 0.863 | S. cerevisiae deletion strains, locus YHR094C, strain hxt1, stronger effect = lower value 0.933 | S. cerevisiae deletion strains, locus YIL066C, strain RNR3, stronger effect = lower value 0.88 | S. cerevisiae deletion strains, locus YIL073C, strain SPO22, stronger effect = lower value 0.844 | S. cerevisiae deletion strains, locus YIR030C, strain dcg1, stronger effect = lower value 0.946 | S. cerevisiae deletion strains, locus YJL134W, strain LCB3, stronger effect = lower value 0.932 | S. cerevisiae deletion strains, locus YJL168C, strain set2, stronger effect = lower value 0.933 | S. cerevisiae deletion strains, locus YJL187C, strain SWE1 (second series), stronger effect = lower value 0.889 | S. cerevisiae deletion strains, locus YJR066W, strain TOR1, stronger effect = lower value 0.861 | S. cerevisiae deletion strains, locus YKL068W, stronger effect = lower value 1.02 | S. cerevisiae deletion strains, locus YKL085W, strain MDH1 (second series), stronger effect = lower value 0.961 | S. cerevisiae deletion strains, locus YKL085W, strain MDH1, stronger effect = lower value 0.961 | S. cerevisiae deletion strains, locus YKL190W, strain CNB1, stronger effect = lower value 0.933 | S. cerevisiae deletion strains, locus YKR001C, strain vps1, stronger effect = lower value 0.922 | S. cerevisiae deletion strains, locus YLR039C, strain RIC1, stronger effect = lower value 0.933 | S. cerevisiae deletion strains, locus YLR058C, strain SHM2, stronger effect = lower value 0.932 | S. cerevisiae deletion strains, locus YLR102C, strain apc9, stronger effect = lower value 0.944 | S. cerevisiae deletion strains, locus YLR262C, strain YPT6, stronger effect = lower value 0.84 | S. cerevisiae deletion strains, locus YLR268W, strain sec22, stronger effect = lower value 0.923 | S. cerevisiae deletion strains, locus YLR330W, strain CHS5, stronger effect = lower value 0.962 | S. cerevisiae deletion strains, locus YLR342W, strain FKS1 (second series), stronger effect = lower value 0.887 | S. cerevisiae deletion strains, locus YLR371W, strain rom2, stronger effect = lower value 0.921 | S. cerevisiae deletion strains, locus YLR418C, strain cdc73, stronger effect = lower value 0.893 | S. cerevisiae deletion strains, locus YML016C, strain PPZ1, stronger effect = lower value 0.946 | S. cerevisiae deletion strains, locus YML124C, strain tub3, stronger effect = lower value 0.943 | S. cerevisiae deletion strains, locus YMR263W, strain SAP30, stronger effect = lower value 0.921 | S. cerevisiae deletion strains, locus YMR307W, strain GAS1, stronger effect = lower value 0.616 | S. cerevisiae deletion strains, locus YNL067W, strain RPL9B, stronger effect = lower value 0.921 | S. cerevisiae deletion strains, locus YNL233W, strain BNI4, stronger effect = lower value 0.914 | S. cerevisiae deletion strains, locus YNL307C, strain MCK1, stronger effect = lower value 0.967 | S. cerevisiae deletion strains, locus YNL322C, strain KRE1, stronger effect = lower value 0.937 | S. cerevisiae deletion strains, locus YOL006C, strain TOP1, stronger effect = lower value 0.736 | S. cerevisiae deletion strains, locus YOL012C, strain htz1 0.619 | S. cerevisiae deletion strains, locus YOL147C, strain pex11, stronger effect = lower value 0.942 | S. cerevisiae deletion strains, locus YOR061W, strain CKA2, stronger effect = lower value 0.895 | S. cerevisiae deletion strains, locus YOR069W, strain VPS5, stronger effect = lower value 0.932 | S. cerevisiae deletion strains, locus YOR136W, strain idh2, stronger effect = lower value 0.983 | S. cerevisiae deletion strains, locus YOR231W, strain MKK1, stronger effect = lower value 0.864 | S. cerevisiae deletion strains, locus YOR316C, strain cot1, stronger effect = lower value 0.945 | S. cerevisiae deletion strains, locus YPL256C, strain CLN2, stronger effect = lower value 0.912 | S. cerevisiae deletion strains, locus YPR119W, strain clb2, stronger effect = lower value 0.939 | S. cerevisiae deletion strains, locus YPR167C, strain met16, stronger effect = lower value 0.939 | S. cerevisiae deletion strains, strain wtn01, stronger effect = lower value 0.901
active: S. cerevisiae deletion strains, locus YDL035C, strain GPR1, stronger effect = lower value 0.839 | S. cerevisiae deletion strains, locus YDL134C, strain PPH21, stronger effect = lower value 0.86 | S. cerevisiae deletion strains, locus YDL192W, strain arf1, stronger effect = lower value 0.91 | S. cerevisiae deletion strains, locus YDR318W, strain mcm21, stronger effect = lower value 0.908 | S. cerevisiae deletion strains, locus YDR388W, stronger effect = lower value 0.913 | S. cerevisiae deletion strains, locus YER167W, strain BCK2, stronger effect = lower value 0.904 | S. cerevisiae deletion strains, locus YGL078C, strain dbp3, stronger effect = lower value 0.895 | S. cerevisiae deletion strains, locus YGL086W, strain mad1, stronger effect = lower value 0.923 | S. cerevisiae deletion strains, locus YGR135W, strain pre9, stronger effect = lower value 0.891 | S. cerevisiae deletion strains, locus YGR252W, strain gcn5, stronger effect = lower value 0.684 | S. cerevisiae deletion strains, locus YHR129C, strain ARP1, stronger effect = lower value 0.904 | S. cerevisiae deletion strains, locus YHR200W, strain rpn10, stronger effect = lower value 0.904 | S. cerevisiae deletion strains, locus YIL125W, strain kgd1, stronger effect = lower value 0.896 | S. cerevisiae deletion strains, locus YJR043C, strain POL32, stronger effect = lower value 0.838 | S. cerevisiae deletion strains, locus YLR113W, strain HOG1, stronger effect = lower value 0.777 | S. cerevisiae deletion strains, locus YML032C, strain rad52, stronger effect = lower value 0.83 | S. cerevisiae deletion strains, locus YMR078C, strain ctf18, stronger effect = lower value 0.9 | S. cerevisiae deletion strains, locus YMR223W, strain ubp8, stronger effect = lower value 0.88 | S. cerevisiae deletion strains, locus YNL183C, strain NPR1, stronger effect = lower value 0.827 | S. cerevisiae deletion strains, locus YNL250W, strain rad50, stronger effect = lower value 0.853 | S. cerevisiae deletion strains, locus YNL271C, strain bni1, stronger effect = lower value 0.9 | S. cerevisiae deletion strains, locus YNL298W, strain CLA4, stronger effect = lower value 0.891 | S. cerevisiae deletion strains, locus YNR052C, strain pop2, stronger effect = lower value 0.874 | S. cerevisiae deletion strains, locus YOR144C, strain elg1, stronger effect = lower value 0.933 | S. cerevisiae deletion strains, locus YOR184W, strain ser1, stronger effect = lower value 0.674 | S. cerevisiae deletion strains, locus YPR141C, strain kar3, stronger effect = lower value 0.9 | S. cerevisiae deletion strains, locus YPR163C, strain tif3, stronger effect = lower value 0.893 | S. cerevisiae strains, strain wild type, stronger effect = lower value 0.895
0.875 (inactive) and 0.859 (active): S. cerevisiae deletion strains, locus YJL095W, strain BCK1, stronger effect = lower value

Source: PubChem BioAssay AID1159580 (chemical genetic matrix, 2015)
